Sampled rows, rich in hits. Any-hit rate of the full collection: about 7%.
ATXN2 expr inh = ATXN2 expression inhibition | HEK-293 ATXN2-luciferase reporter, luminescence, 24 h | Potency, µM (titrated, usually from 57 µM), inactives show top-dose activity change, negative = inhibition, most hits filed as inhibitors | actives 0.72% (n = 360,000) | AID 1745845; also: potency is read from the fitted curve at half-maximal effect; % is scaled to controls: 0 for no effect and ±100 for the full control effect; nearly all actives have a fitted effect of over 55% in size
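qHTS (up to 57 uM final) was run with 24 h compound exposure of reporter cells at 37 °C. Each well was multiplexed: SteadyGlo luminescence measured ATXN2-luciferase expression after a fluorogenic Gly-Phe-AFC viability readout (25 uM final).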
D3 ag = D3 dopamine receptor (human) agonism; D3R DiscoveRx beta-arrestin cells, luminescence, 90 min; max activation, %; actives 0.58% (n = 410,000); in the data active = max activation above about 30%; also: 0% is about no effect
Target sequence (P35462 whole entry, looked up): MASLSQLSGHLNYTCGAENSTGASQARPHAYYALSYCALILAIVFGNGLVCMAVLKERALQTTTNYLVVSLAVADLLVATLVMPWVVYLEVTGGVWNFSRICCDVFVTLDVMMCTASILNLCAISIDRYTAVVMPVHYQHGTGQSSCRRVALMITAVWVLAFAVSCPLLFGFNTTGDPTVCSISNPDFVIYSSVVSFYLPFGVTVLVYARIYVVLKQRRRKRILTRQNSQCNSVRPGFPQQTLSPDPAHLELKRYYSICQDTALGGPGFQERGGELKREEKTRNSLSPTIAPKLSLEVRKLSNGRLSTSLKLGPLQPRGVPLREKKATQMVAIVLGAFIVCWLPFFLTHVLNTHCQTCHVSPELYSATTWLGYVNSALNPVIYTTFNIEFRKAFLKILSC
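Cells at 1500/well, incubated overnight, then treated with pinned compounds (dopamine as control) for 90 min at 37 degrees C. DiscoveRx reagent added for 30 - 60 minutes at room temperature; luminescence read.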
ATXN viability = viability counter-screen for ATXN expression inhibitors | Potency, µM (doses to about 56.7 µM), most hits filed as cytotoxic | S2 cells (HEK-293 line with an ATXN2-luciferase reporter) viability, CellTiter-Fluor protease fluorescence, 24 h | actives 0.49% (n = 400,000); also: potency is read from the fitted curve at half-maximal effect; nearly all actives have a fitted effect of over 40% in size
D3 antag = blocks the human D3 dopamine receptor. P35462. D3R cells, DiscoveRx beta-arrestin luminescence, antagonist mode; stronger effect = lower value. max response, negative = inhibition, %. actives 2.5% (n = 360,000). AID 652054; in the data active = max response below about -50%; inconclusive = no clear call, values can overlap the other calls; also: % is scaled to controls: 0 for no effect and ±100 for the full control effect
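Cells plated overnight at 1500 cells/well, then exposed to library compounds with dopamine controls for 90 minutes at 37 degrees C. DiscoveRx reagent added for 30–60 minutes at room temperature; luminescence read, quantitative HTS format.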
a7 integrin act = activates integrin-mediated alleviation for muscular dystrophy; alpha7betagal myoblasts, beta-gal FDG fluorescence, 48 h; Potency, µM (series often up to 38.3 µM), inactives show top-dose activation, most hits filed as activators; actives 0.064% (n = 350,000); AID 624291;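 also: potency is read from the fitted curve at half-maximal effect; 100% = response of the positive control SU9516; nearly all actives have a fitted effect of over 60% in size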
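Alpha7betagal+/- myoblasts (passage 13) were plated 16-24 hr, then exposed to compounds (1:260 dilution of DMSO stock) for 48 hours at 37C. After MPER lysis, β-galactosidase reporter activity was read as FDG fluorescence (ex 480/em 540) after 30 minutes.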
IL1B secr inh = inflammasome signaling inhibition, IL-1 beta readout. THP-1 LPS/ATP IL-1B secretion, AlphaLISA, 16 h; stronger effect = lower value. activity change, % at 57.5 µM. actives 4.7% (n = 360,000); in the data active = activity change below about -50%; inconclusive = mostly about -30% to -49%; also: % is scaled to controls: 0 for no effect and ±100 for the full control effect
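THP-1 cells pretreated 1 hr with compounds (up to 57.5 uM final), then stimulated with LPS (250 ng/mL final) plus ATP (1.25 mM final); secreted IL-1B measured by AlphaLISA after 16 hr, decreased signal indicating inhibition.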
Numbers without * were called inactive; i = inactive; ? = inconclusive; . = not tested or not shown; ! = a repeat was not active. Unless noted, calls follow the shape of the dose curve; as a rule, active = well fitted curve in the direction sought with a large enough effect; inconclusive = small, poorly fitted or top-dose-only effect, or another doubt; inactive = no such curve, though single readings can be large; an effect the other way counts as inactive or inconclusive.

SMILES	ATXN2 expr inh	D3 ag	ATXN viability	D3 antag	a7 integrin act	IL1B secr inh
CCCNC(=O)C1(C)CCN(Cc2cc(C(F)(F)F)ccc2Cl)C1 (stereo not given)	5%	-14	i	-57*	.	40
COc1ccc(OC)c(CCNC(=O)c2c(C)oc3ncn(C)c(=O)c23)c1	1%	3	i	.	.	.
Cc1cc2c(NCCc3ccccc3)ncnc2s1	3%	9	i	6	-34%	-70*
Cc1ccc(OCCCN2CCOCC2)c([N+](=O)[O-])c1	58%	-10	i	?	2%	6
Clc1ccc(-c2noc(CSc3nnc(-c4ccncc4)n3-c3ccccc3)n2)cc1	?	22	i	23	-35%	-56*
COc1ccc2cc3cc(C(=O)N4CCN(Cc5ccc6c(c5)OCO6)CC4)oc3nc2c1	?	7	?	20	-20%	-65*
COc1cc(OC)c2c(-c3ccccc3)cc(=O)oc2c1C(CCN1CCCC(C)C1)c1ccc(N(C)C)cc1 (stereo not given)	?	-42	20µM*	?	-41%	-27
CCNC(=S)N(CCCN(CC)CC)Cc1cc2cc3c(cc2[nH]c1=O)OCO3	3%	-2	i	9	27%	?
Cc1ccc2c(c1)nnn2C1CCN(S(=O)(=O)c2ccc(C(=O)N3C(C)CCCC3C)cc2)CC1 (stereo not given)	?	2	?	1	-13%	-67*
N#C/C(=C(/O)CCl)c1nc(-c2ccccc2)cs1	69%	-1	i	-6	-11%	-57*
Cc1onc(-c2ccccc2Cl)c1C(=O)NCCN1Cc2ccccc2C1=O	-1%	-3	i	7	-14%	3
Cc1ccc(S(=O)(=O)N2CC3(O)CN(C(=O)OC(C)C)N(C(=O)OC(C)C)CC3(OC(=O)NC3CC3)C2)cc1 (stereo not given)	5%	6	i	-11	.	-21
CC(C)(C)c1ccc(CC(=O)N2CCC2(C)C(=O)NS(=O)(=O)c2ccc(F)cc2F)cc1 (stereo not given)	16%	0	i	2	.	-51*
Cc1cc(C)n(-c2cc(N3CCN(S(=O)(=O)c4ccc5ccccc5c4)CC3)ccc2[N+](=O)[O-])n1	-2%	1	i	-55*	-4%	-10
c1ccc2c(Nc3ccc(N4CCOCC4)cc3)nc(N3CCOCC3)nc2c1	-8%	-3	.	-15	2%	-70*
Clc1cccc(-c2nc(-c3ccccn3)no2)c1	13µM*	-6	i	1	-16%	13
Cc1cc(C)c2nc(N(CCCN(C)C)C(=O)c3ccc(S(=O)(=O)N4CCCCCC4)cc3)sc2c1	?	-13	i	-12	-55%	-96*
COc1ccc(-c2csc(=Nc3ccccc3)n2CCO)cc1	1%	7	i	10	-17%	-24
Cc1ccc(C2CC(c3cccs3)=NN2C(=O)CCl)cc1 (stereo not given)	?	-8	.	-8	-74%	-106*
Cc1ccc(-c2nc3ncccc3o2)cc1NC(=O)COc1ccccc1	-10%	4	i	?	10%	-20
CC(=O)c1ccc(NC(=O)Cn2c(=O)n(Cc3ccco3)c(=O)c3sc4ccccc4c32)cc1	11%	0	i	.	.	.
O=C(NC1CCN(Cc2ccccc2)CC1)c1[nH]c(C(F)(F)F)nc1-c1ccccc1	-10%	-15	i	-85*!	.	-5
CC(C)(Cc1ccccc1)NC(=O)C(=O)c1cn(CC(=O)N2CCOCC2)c2ccccc12	1%	-10	i	-70*	8%	13
O=C(CC[C@H]1O[C@@H](n2ccc(=O)[nH]c2=O)[C@H](O)[C@@H]1O)NCc1ccc2c(c1)OCO2	10%	9	i	27	.	8
CCC(=O)N1CCN(c2ccc(Cl)cc2NC(=S)NC(=O)c2ccco2)CC1	-9%	5	i	9	-14%	1
SMILES	ATXN2 expr inh	D3 ag	ATXN viability	D3 antag	a7 integrin act	IL1B secr inh
C=C1CCC[C@]2(C)C[C@H]3OC(=O)C(CNC(C)(CO)CO)[C@H]3CC12 (stereo not given in full)	-9%	5	?	-13	-74%	-96*
O=C(Nc1ccccc1)C1=C[C@H](c2csc3ccccc23)C[C@H](OCc2ccc(CO)cc2)O1	-12%	36*	?	4	-31%	?
CC(C)(C)c1csc(NC(=O)c2c(F)c(F)c(F)c(F)c2F)n1	.	1	?	8	0%	-55*
CCN(Cc1ccccc1)S(=O)(=O)c1ccc(C(=O)N(CCCN(C)C)c2nc3cc(OC)ccc3s2)cc1	?	-7	?	5	-66%	-100*
CC(C(Sc1ccccc1N)c1ccccc1)[N+](=O)[O-] (stereo not given)	?	-1	28µM*	?	13%	-85*
Cc1ccc(CNn2cnnc2SCc2ccc(F)cc2)cc1	-1%	18	i	16	-22%	-9
CC(=O)NC1=NN(C(C)=O)C(c2ccccn2)S1 (stereo not given)	3%	-1	i	5	-3%	-9
COc1cc(OC)nc(C(NC(=O)C2CCN(Cc3c[nH]c4ccccc34)CC2)c2ccc(Cl)cc2)n1 (stereo not given)	?	-18	.	-27	.	-61*
CCC(C)c1ccc(NC(=O)C2CC3CCC2C3)cc1 (stereo not given)	77%	-6	i	-5	-6%	-55*
CC(C)NC(=O)c1sc2c(c1C(=O)Nc1cccnc1)CCCC2	.	-1	i	17	16%	?
Cc1noc(C)c1CN1C(=O)NC2(CCCCCCC2)C1=O	1%	1	i	17	-5%	7
Cc1cc(Cl)ccc1NC(=S)NCCCO	8%	1	i	18	-34%	i
CC1(C(=O)NCc2ccc(C(F)(F)F)cc2)CCN1Cc1ccc(-c2ccccc2)o1 (stereo not given)	-12%	12	?	11	.	-54*
CNCc1c(OCc2ccc(F)cc2)ccc2ccccc12	-34%	-25	i	-61*	-49%	-55*
Cc1ccc(NC(=O)CSc2nc3c(c(=O)n(C)c(=O)n3C)n2C)cc1	-1%	5	i	3	-21%	25
Cc1cc(C)c(S(=O)(=O)N(C)CC(=O)NCCN2CCOCC2)c(C)c1	17%	5	i	-1	4%	0
COc1cc(CN2CCN(C(c3ccccc3)c3ccccc3)CC2)cc(OC)c1OC	.	-3	?	-85*	-32%	8
FC(F)(F)c1cccc(OCCN2CCN(Cc3ccccc3)CC2)c1	?	-52	i	-82*	-53%	13
COc1ccc(-c2cc(C(F)(F)F)n3nc(C(=O)NCCCn4ccnc4)cc3n2)cc1	-19%	0	i	5	-5%	-59*
O=C(O)c1ccc(CSc2nc3c(c(=O)[nH]2)CCC3)cc1	0%	-1	i	0	.	32
CC(=C/c1ccccc1)/C=N/NC(=O)c1nnn(-c2nonc2N)c1CN1CCC(C)CC1	-33%	5	?	8	?	-11
